# Measured values published in PubChem BioAssay (NCI).
# This is part of a sample that, as a whole, favours compounds with a hit. Of some 83,000 tested, about 20% had one in any assay.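 Step 1: grow cells in 96-well plates. Step 2: add test compound at a single concentration. Step 3: incubate 48 h. Step 4: record percent growth.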 A number with no mark means an inactive call. Calls of active or inactive are those of the source. The calls were made as follows: active = growth percent below 10; inactive = the rest.
# Key:
# Assay in all cases: NCI-60 one-dose screen, 48 h (100 = growth as untreated, 0 = no growth, -100 = all killed)
# Conditions in all cases: 10 µM unless noted
# NCI-H23 lung = system: NCI-H23 lung
# NCI-H226 lung = system: NCI-H226 lung
# NCI-H322M lung = system: NCI-H322M lung
# HOP-62 NSCLC = system: HOP-62 NSCLC
# NCI-H460 lung = system: NCI-H460 lung
# HOP-92 NSCLC = system: HOP-92 NSCLC
# NCI-H522 lung = system: NCI-H522 lung
# A549/ATCC NSCLC = system: A549/ATCC NSCLC
# 786-0 renal = system: 786-0 renal
# COLO 205 colon = system: COLO 205 colon
# DU-145 prostate = system: DU-145 prostate
# K-562 leukemia = system: K-562 leukemia
# MALME-3M melanoma = system: MALME-3M melanoma
# MDA-MB-231 breast = system: MDA-MB-231 breast
# RXF 393 renal = system: RXF 393 renal
# SF-268 CNS = system: SF-268 CNS
# SF-295 CNS = system: SF-295 CNS
# SF-539 CNS = system: SF-539 CNS
# UACC-257 melanoma = system: UACC-257 melanoma
# M14 melanoma = system: M14 melanoma
Structure (SMILES),growth (NCI-H23 lung),growth (NCI-H226 lung) [%],growth (NCI-H322M lung) [%],growth (HOP-62 NSCLC),growth (NCI-H460 lung),growth (HOP-92 NSCLC),growth (NCI-H522 lung),growth (A549/ATCC NSCLC),growth (786-0 renal),growth (COLO 205 colon),growth (DU-145 prostate),growth (K-562 leukemia),growth (MALME-3M melanoma),growth (MDA-MB-231 breast),growth (RXF 393 renal),growth (SF-268 CNS) [%],growth (SF-295 CNS),growth (SF-539 CNS),growth (UACC-257 melanoma),growth (M14 melanoma)
Cc1ccc(Sc2oc(-c3ccc(C)cc3)nc2[P+](c2ccccc2)(c2ccccc2)c2ccccc2)cc1,-17.2% (active),15.7,10.3,9.94% (active),-39.6% (active),-9.3% (active),-38.5% (active),7.74% (active),3.99% (active),-41.5% (active),11.6%,4.98% (active),-41.1% (active),-12.5% (active),-18.8% (active),10.9,9.9% (active),-5.1% (active),0.818% (active),7.37% (active)
CCOP(=O)(OCC)c1nc(-c2ccccc2)oc1NCc1cccnc1,102%,104,106,100%,107%,114%,92.8%,104%,104%,117%,107%,102%,100%,108%,110%,104,106%,96.2%,109%,111%
O=C(CSc1nc2ccc([N+](=O)[O-])cc2[nH]1)Nc1cccc(C(F)(F)F)c1,1.74% (active),10.8,50.1,27.6%,14.4%,-28.9% (active),3.44% (active),23.2%,23.9%,16.8%,30.6%,13.6%,-0.63% (active),38.5%,44.7%,24.3,33%,36.5%,14.3%,27.6%
C=C(C)[C@@H]1CC[C@]2(C)[C@H](CC=C3[C@@H]4[C@H](C)[C@@H](C)CC[C@]4(CO)CC[C@]32C)[C@@]1(C)CCCN,60.9%,84.5,43.7,-63.1% (active),-81.9% (active),4.6% (active),-41.8% (active),-31.6% (active),39.3%,-57.2% (active),28.4%,1.75% (active),-79.1% (active),3.87% (active),21.7%,59,77.2%,13%,-56.7% (active),-46.2% (active)
CC(C)N1CN2C(=S)NC3C2N(C1)C(=S)N3C (stereo not given),102%,100,104,103%,105%,101%,90.2%,90.8%,99.3%,120%,104%,102%,105%,110%,105%,96,98%,109%,95%,105%
CN(CCn1sc(=O)n(Cc2ccccc2)c1=O)Cc1ccc2c(Cl)cc(Cl)c(O)c2n1,50.1%,61.9,41,25.2%,19.8%,36%,80.9%,32.6%,37.6%,93.7%,51.6%,13.7%,63.7%,46.4%,53.7%,46.1,30.5%,47.1%,78.5%,49.4%
CCCCN1C(=O)/C(=c2\sc3n(c2=O)C2C(NN=3)N(CC)C(=O)N2CC)c2ccccc21 (stereo not given),25%,51.1,52.9,18%,3.01% (active),26.8%,-15.2% (active),7.06% (active),22.1%,1.59% (active),8.48% (active),5.85% (active),36.4%,8.32% (active),-29.5% (active),42.5,2.37% (active),-40.4% (active),-9.63% (active),6.24% (active)
O=C1c2cc(Cl)ccc2S(=O)(=O)c2c(NCCCNCCO)nc3ccccc3c21,25.7%,27.4,73.8,42.3%,22.5%,-66% (active),-77.1% (active),43.3%,2.5% (active),-81.2% (active),-24.7% (active),0.0837% (active),-81.4% (active),-70.7% (active),-36.5% (active),31.8,40.6%,-18% (active),10.3%,-37.9% (active)
C=C(C)[C@@H]1CC[C@]2(C(=O)N3CCN(C)CC3)CC[C@]3(C)[C@H](CC[C@@H]4[C@@]5(C)CC(=C/c6ccncc6)/C(=N/O)C(C)(C)[C@@H]5CC[C@]43C)[C@@H]12,78.1%,88.4,75.1,96.8%,69.5%,56.7%,69%,73.9%,74.6%,80.8%,77.1%,34.4%,87.4%,65.7%,71.9%,63,91.6%,83.6%,85.8%,94.5%
S=C(Nc1ccc(-c2nc(N3CCOCC3)c3cccn3n2)cc1)Nc1cccnc1,37.7%,38.2,35.7,46.6%,43.2%,-3.48% (active),4.32% (active),24.1%,36.7%,28%,18.6%,26.2%,24.7%,41.3%,17.9%,53.1,25.6%,10%,50.9%,32.1%
N#Cc1c(-c2cccs2)cc(-c2cccnc2)[nH]c1=O,102%,98.5,96.8,90.3%,110%,104%,98.7%,97.8%,103%,97.2%,109%,98.2%,104%,105%,101%,100,101%,95.5%,97.1%,106%
COc1ccc2[nH]cc(-c3nc(-c4cn(C)c5c(Cl)nccc45)cs3)c2c1,58.3%,40.8,75.5,56.6%,6.1% (active),78.8%,13.9%,33.8%,16.2%,32.9%,40.7%,17.9%,72.1%,48.2%,32.5%,73,37.9%,23.3%,-33% (active),14%
O=S(=O)(NCCNc1nccc(-c2c(-c3cccc(F)c3)nc3occn23)n1)c1ccc(Br)cc1,87.9%,75.5,82.1,90.1%,68.5%,74.7%,81.8%,53.9%,76.3%,85.4%,90.4%,69.1%,76.9%,82.3%,68.3%,90.7,99.4%,92%,98.4%,79.8%
C[C@]12C=CC(=O)C=C1CCC1C2[C@@H](O)C[C@@]2(C)C1CC[C@]2(O)C(=O)COC(=O)CCC(=O)O (stereo not given in full),106%,84.6,106,121%,103%,87.1%,103%,71.3%,102%,124%,107%,104%,94.8%,94.7%,126%,105,116%,96.8%,99.3%,106%
c1ccc(CNc2c3ccccc3nc3ccccc23)cc1,41.2%,51.7,46.3,46%,10.3%,25.9%,56.8%,28.5%,34.3%,7.29% (active),48.6%,12.3%,37.4%,57.9%,41.9%,62.6,37.6%,24%,52.7%,32.3%
Cn1cc(-c2nonc2-c2c[nH]c3ccc(Br)cc23)c2cc(Br)ccc21,39.9%,44.8,32.1,29.1%,13.3%,55.6%,24.3%,30.8%,34.3%,49.1%,23.2%,7.65% (active),39.9%,31.9%,18.2%,37.8,22.4%,46%,66.8%,42.7%
